Data as given in PubChem BioAssay (NCATS).
Several values for one entry are separate records, joined by “and”; a condition that tells them apart may be missing. Equal values may be shown once. Results filed as inconclusive are left out. Activity calls are given as the source filed them. The call rests on the fitted dose curve; in most records, active means well fitted curve in the direction sought with a large enough effect; inconclusive means small, poorly fitted or top-dose-only effect, or another doubt; inactive means no such curve, though single readings can be large; an effect the other way counts as inactive or inconclusive.

What was measured:
[1] = qHTS of pediatric cancer cell lines to identify multiple opportunities for drug repurposing: Primary screen for TC32 cells (AID 1347089); further: nearly all actives have a fitted effect of over 60% in size; further: potency means the concentration at half of the fitted maximal effect
Method in brief: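 qHTS, TC32, 48 h drug treatment, CellTiter-Glo luminescence as a proxy for metabolically active cells; primary top concentration 46 µM (MIPE 11-pt, NPC 8-pt); confirmatory 11-pt.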

[2] = qHTS of pediatric cancer cell lines to identify multiple opportunities for drug repurposing: Primary screen for DAOY cells (AID 1347090); further: nearly all actives have a fitted effect of over 55% in size; further: potency means the concentration at half of the fitted maximal effect
Method in brief: (§1)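 Cell viability, CellTiter-Glo luminescence; 500-1,000 cells/well, 8- or 11-point titration, 48 h compound exposure at 37 degrees C, 5% CO2. Controls: DMSO neutral, bortezomib 2.3 µM final as positive.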

[3] = qHTS of pediatric cancer cell lines to identify multiple opportunities for drug repurposing: Primary screen for A673 cells (AID 1347092); further: nearly all actives have a fitted effect of over 45% in size; further: potency means the concentration at half of the fitted maximal effect
Method in brief: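 Luminescence from CellTiter-Glo, taken after 15 min at room temperature, served as the proxy for metabolically active cells following 48 h treatment. Both potency and efficacy were taken from curves fitted to the titration data.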

[4] = qHTS of pediatric cancer cell lines to identify multiple opportunities for drug repurposing: Primary screen for SK-N-MC cells (AID 1347093); further: potency means the concentration at half of the fitted maximal effect
Method in brief: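 Metabolically active cells were quantified by ATP-dependent luminescence (CellTiter-Glo, 15 min at room temperature) following 48 h treatment. Cells had been plated at 500-1,000 per well and settled for 5 h beforehand.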

[5] = qHTS of pediatric cancer cell lines to identify multiple opportunities for drug repurposing: Primary screen for BT-37 cells (AID 1347094); further: potency means the concentration at half of the fitted maximal effect
Method in brief: (§2)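 Quantitative HTS format: each compound titrated (MIPE 11 points from 0.78 nM, NPC 8 points from 0.59 nM) onto cells plated 5 hours earlier. After 48 h at 37 degrees C, CellTiter-Glo luminescence was recorded.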

[6] = qHTS of pediatric cancer cell lines to identify multiple opportunities for drug repurposing: Primary screen for NB-EBc1 cells (AID 1347095); further: potency means the concentration at half of the fitted maximal effect
Method in brief: as §2

[7] = qHTS of pediatric cancer cell lines to identify multiple opportunities for drug repurposing: Primary screen for U-2 OS cells (AID 1347096); further: nearly all actives have a fitted effect of over 50% in size
Method in brief: (§3)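 Cells (500-1,000/well) rested 5 h, then received compounds for 48 h; metabolically active cells were measured by CellTiter-Glo luminescence. Final concentrations spanned up to 46 µM (MIPE, 11-point) or 0.59 nM-46 µM (NPC, 8-point) in primary screens, 11-point in follow-ups.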

[8] = qHTS of pediatric cancer cell lines to identify multiple opportunities for drug repurposing: Primary screen for Saos-2 cells (AID 1347097); further: nearly all actives have a fitted effect of over 40% in size; further: potency means the concentration at half of the fitted maximal effect
Method in brief: as §2

[9] = qHTS of pediatric cancer cell lines to identify multiple opportunities for drug repurposing: Primary screen for SJ-GBM2 cells (AID 1347091)
Method in brief: as §1

[10] = qHTS of pediatric cancer cell lines to identify multiple opportunities for drug repurposing: Primary screen for SK-N-SH cells (AID 1347098); further: nearly all actives have a fitted effect of over 65% in size
Method in brief: as §3

Measured: Potency

c1ccc2c(c1)Nc1ccccc1S2
active: [8] 48.6 µM
not listed: [9] | [10]
inactive: all other assays above

Cc1ccc(S(=O)(=O)N[C@@H](CCCCN)C(=O)CCl)cc1
active: [4] 21.1 µM
not listed: [5] | [8]
inactive: all other assays above

CCC1(C2=NCCN2)Cc2ccccc2O1 (centres undefined)
not listed: [5] | [9] | [10]
inactive: all other assays above

NCC(O)c1ccc(O)cc1 (centres undefined)
not listed: [5] | [9]
inactive: all other assays above

C[C@]12CC[C@H]3[C@@H](CCC4=CC(=O)CC[C@@H]43)[C@@H]1CC[C@@H]2OC(=O)CCc1ccccc1
inactive: [1] | [2] | [3] | [4] | [6] | [7]

Cc1ccc2c(c1)C1CN(C)CCC1N2 (centres undefined)
not listed: [5] | [6] | [8]
inactive: all other assays above

CN1C(=S)CN=C(c2ccccc2)c2cc(Cl)ccc21
not listed: [5] | [9]
inactive: all other assays above

C=C(C)[C@H]1Cc2c(ccc3c2O[C@@H]2COc4cc(OC)c(OC)cc4[C@@H]2C3=O)O1
active: [1] 1.67 µM and 4.66 µM | [2] 168 nM and 296 nM | [3] 106 nM and 743 nM | [4] 299 nM and 590 nM | [5] 777 nM and 2.17 µM | [6] 3.35 µM and 2.64 µM | [8] 0.944 µM

CCN(CC)CCN1C(=O)CN=C(c2ccccc2F)c2cc(Cl)ccc21
not listed: [9]
inactive: all other assays above

C#CCOC(C(=O)OCCN(C)C)(c1ccccc1)c1ccccc1
not listed: [9] | [10]
inactive: all other assays above

CCOP(=S)(OCC)Oc1cc(C)nc(C(C)C)n1
not listed: [9]
inactive: all other assays above

NCC1(CC(=O)O)CCCCC1
not listed: [5] | [9]
inactive: all other assays above

CCCN1CCC[C@@H]2Cc3[nH]ncc3C[C@H]21
not listed: [8] | [9]
inactive: all other assays above

CN1CCN(C(=O)O[C@H]2c3nccnc3C(=O)N2c2ccc(Cl)cn2)CC1
not listed: [5]
inactive: all other assays above

C=C1C[C@@H]2[C@H](CC[C@]3(C)C(=O)CC[C@@H]23)[C@@]2(C)C=CC(=O)C=C12
inactive: [1] | [2] | [9] | [6] | [7]

CC(C)=CC1C(C(=O)OCc2cccc(Oc3ccccc3)c2)C1(C)C (centres undefined)
not listed: [9]
inactive: all other assays above

Nc1ccncc1
not listed: [5]
inactive: all other assays above

O=C(NC(O)C(Cl)(Cl)Cl)NC(O)C(Cl)(Cl)Cl (centres undefined)
not listed: [5] | [9] | [10]
inactive: all other assays above

CC[N+](CC)(CC)CC
not listed: [9] | [10]
inactive: all other assays above

Cc1cccc(C)c1NC(=O)CN1CCCC1=O
not listed: [5] | [9] | [10]
inactive: all other assays above

COC[C@@H](NC(C)=O)C(=O)NCc1ccccc1
not listed: [4] | [5]
inactive: all other assays above

COc1ccc(C(CN(C)C)C2(O)CCCCC2)cc1 (centres undefined)
not listed: [4] | [5]
inactive: all other assays above

CC[C@@H](CO)NC(=O)[C@@H]1C=C2c3cccc4c3c(cn4C)C[C@H]2N(C)C1
not listed: [3] | [10]
inactive: all other assays above
